Compound activity (PubChem BioAssay)
GLP1R inv ag: qHTS of GLP-1 Receptor Inverse Agonists (Inhibition Mode) | Glucagon-like peptide 1 receptor (Homo sapiens), P43220 | HEK293 GLP-1R CRE-luciferase, luminescence, 24 h; GLP-1R form is constitutively active | Potency, µM (doses to about 38.3 µM), for the others: top-dose activity change, negative = inhibition, most hits filed as inhibitors | hit rate 1.6% among 410,000; note: % is set by controls: 0 for no effect and ±100 for the full control effect; nearly all actives have a fitted effect of over 55% in size
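Inverse agonists were sought by their lowering of basal cAMP reporter luciferase output in HEK293 cells stably carrying constitutively active human GLP-1R, after 24 h compound treatment.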
GLP1R cytotox: qHTS of GLP-1 Receptor Inverse Agonists: Cytotox Screen; hit rate 0.13% among 410,000; AID 624418, 2012; Potency, µM (doses to about 38.3 µM), inactives show at the top dose activity change, negative = inhibition, actives largely listed as inhibitors; HEK293 cAMP-luciferase reporter cells, luminescence, 24 h;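 note: loss of luciferase light is scored as toxicity; % is set by controls: 0 for no effect and ±100 for the full control effect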
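Quantitative HTS format, 1536 wells, 200 cells/uL seeded. Compounds: 23 nL, 24 h, 37 °C. Detection: luciferase reagent, luminescence at 12 min RT; decreased signal taken as cytotoxic.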
PTHR1 ag: qHTS for PTHR1 Agonists: Primary Screen; Parathyroid hormone/parathyroid hormone-related peptide receptor (Homo sapiens), Q03431; Potency, µM (titrated, usually from 115 µM), without a hit: top-dose activation, most hits filed as activators; HEK293 GP2 PTHR1 cells, GloSensor cAMP luminescence, 1 h; hit rate 0.075% among 410,000; note: nearly all actives have a fitted effect of over 55% in size
Target sequence (Q03431 whole entry, looked up): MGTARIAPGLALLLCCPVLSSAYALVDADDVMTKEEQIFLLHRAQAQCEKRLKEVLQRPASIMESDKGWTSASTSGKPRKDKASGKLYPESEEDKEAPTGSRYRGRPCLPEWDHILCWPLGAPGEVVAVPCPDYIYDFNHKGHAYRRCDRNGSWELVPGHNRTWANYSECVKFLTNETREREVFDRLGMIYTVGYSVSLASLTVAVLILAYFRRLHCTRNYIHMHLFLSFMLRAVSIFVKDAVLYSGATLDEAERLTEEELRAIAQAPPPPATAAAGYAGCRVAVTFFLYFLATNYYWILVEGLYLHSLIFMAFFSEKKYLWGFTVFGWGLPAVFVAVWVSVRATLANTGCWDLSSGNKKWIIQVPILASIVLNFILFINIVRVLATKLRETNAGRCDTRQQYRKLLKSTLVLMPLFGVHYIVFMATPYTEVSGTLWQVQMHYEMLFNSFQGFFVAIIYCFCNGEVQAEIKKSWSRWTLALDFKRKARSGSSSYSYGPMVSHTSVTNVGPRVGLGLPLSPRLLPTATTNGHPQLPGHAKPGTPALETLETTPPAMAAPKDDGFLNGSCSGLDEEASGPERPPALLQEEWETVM
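HEK-293-derived GP2 cells expressing PTHR1 and a GloSensor cAMP reporter, 3,000/well, plated overnight, given luciferin plus IBMX (each 0.5 mM as added) for 1 h at 37 °C, then compound for 1 h at 37 °C. Luminescence was read after 15 min at room temperature.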
GLP-1R agonist: qHTS of GLP-1 Receptor Agonists; Glucagon-like peptide 1 receptor (Homo sapiens), P43220; HEK293 GLP-1R CRE-luciferase, luminescence, 4-6 h; cells express a hypersensitive GLP-1R form; AID 624172, 2012; Potency, µM (top dose mostly 45.6 µM), without a hit: at the highest dose activation, hits mostly activators; hit rate 0.007% among 380,000; note: % of control where 0% means no effect
* marks the source's active call; other numbers are inactive results; i = inactive; ? = inconclusive; / = no result given; [ ] = dose if it differs, or a comment. Rows were chosen to be rich in hits. Some 1.7% of all compounds tested hit in one or more screens of this group. Calls come from the whole dose curve; as a rule, active = well fitted curve in the direction sought with a large enough effect; inconclusive = small, poorly fitted or top-dose-only effect, or another doubt; inactive = no such curve, though single readings can be large; an effect the other way counts as inactive or inconclusive. Potency is the fitted concentration of half-maximal effect.

SMILES	GLP1R inv ag	GLP1R cytotox	PTHR1 ag	GLP-1R agonist
O=c1[nH]c(C2CCN(S(=O)(=O)c3ccc4c(c3)OCCO4)CC2)nc2c1nnn2Cc1cccc(F)c1	26%	-9%	-16%	24%
O=C1CSc2nc3ccccc3n21	4%	11%	-6%[57.5 µM]	5%
COc1ccccc1NC(=S)NCCc1ccc(Cl)cc1	5µM*	8%	-9%[57.5 µM]	4%
O=C1c2ccccc2-c2nnc(-c3ccc(F)cc3)cc21	-9%	-6%	-21%	11%
CCOc1ccc(NC(=O)CSc2nc(-c3ccccc3)c3cc(OCC)ccc3n2)cc1	-6%	-2%	-1%	/
CCC(C)N(C)Cc1cccc(C2(O)CCN(S(=O)(=O)c3ccc(F)c(C)c3)CC2)c1 (centres undefined)	2.5µM*	?	-23%	1%
O=S1(=O)c2ccccc2N(Cc2ccccc2Cl)c2ccccc21	18%	7%	-10%	/
CCCCCC(=O)N1C[C@H](n2cc(-c3ccc(F)cc3)nn2)[C@@H](O)C[C@@H]1c1ccc(Cl)cc1	10µM*	?	i	-4%
OCCNc1nc(-c2ccccc2)c2cc(Br)ccc2n1	88%	12%	i	?
COc1ccc(-c2csc(NC(=O)Cc3ccccc3F)n2)cc1OC	?	2%	-36%	18%
S=C(NNc1ccc2ccccc2c1)NC1CCCCC1	10µM*	?	-5%	0%
CCCCN(CCCNC(=O)CN1N=C(c2ccccc2)CCC1=O)c1ccccc1	10µM*	-1%	i	/
CC(C)Oc1ccc(C(=O)NC2CCCCC2)cc1	-2%	5%	-22%	-5%
COc1ccccc1N1CCN(S(=O)(=O)c2cc(C)sc2C)CC1	10µM*	7%	-16%	-5%
Cc1cccc(-c2nc(CN3CCCC(C(=O)NC4CCCCCC4)C3)c(C)o2)c1 (centres undefined)	?	?	-1%[57.5 µM]	-1%
CO[C@]1(NC(=O)Cc2cccs2)C(=O)N2C(C(=O)O)=CC(COC(N)=O)S[C@H]21 (some centres undefined)	/	/	/	-4%
COc1c(N2C[C@@H]3CCCN[C@H]3C2)c(F)cc2c(=O)c(C(=O)O)cn(C3CC3)c12	/	/	/	7%
O=C1c2ccccc2C2=Nc3ccccc3SC(c3ccc(Cl)cc3)C12 (centres undefined)	13µM*	?	-6%	1%
O=C(Nc1ccc(Cl)c(S(=O)(=O)N2CCOCC2)c1)c1ccc2c(c1)OCO2	11µM*	-17%	-47%	0%
COc1ccc(N(C(=O)COc2c(C)cccc2C)S(=O)(=O)c2ccc(Cl)cc2)cc1	10µM*	0%	-9%	/
CCOc1ccccc1OCCN1CCC(Cc2ccccc2)CC1	?	?	-25%	10%
O=C(OCC1OC(OC(=O)c2cc(O)c(O)c(OC(=O)c3cc(O)c(O)c(O)c3)c2)[C@@H](OC(=O)c2cc(O)c(O)c(OC(=O)c3cc(O)c(O)c(O)c3)c2)C(OC(=O)c2cc(O)c(O)c(OC(=O)c3cc(O)c(O)c(O)c3)c2)C1OC(=O)c1cc(O)c(O)c(OC(=O)c2cc(O)c(O)c(O)c2)c1)c1cc(O)c(O)c(OC(=O)c2cc(O)c(O)c(O)c2)c1 (some centres undefined)	/	/	/	-3%
CC(/C=N/NC(=O)c1cccc(F)c1)=C\c1ccccc1	10µM*	0%	-17%	-6%
O[C@H]1C[C@H](c2ccc(Cl)cc2)N(CC2CCCCC2)C[C@@H]1n1cc(C2CC2)nn1	10µM*	?	-31%	-4%
Cc1ccc(NC2=C(N3CCOCC3)C(=O)c3ccccc3C2=O)cc1	-13%	10µM*	-96%	13%
SMILES	GLP1R inv ag	GLP1R cytotox	PTHR1 ag	GLP-1R agonist
COc1ccc(NC(=O)c2ccc3c(c2)NC(=O)CS3)cc1	4%	0%	-51%	-5%
Cc1ccc(S(=O)(=O)N(CC(O)Cn2c3ccccc3c3ccccc32)c2cccc(C(=O)NCCO)c2)cc1 (centres undefined)	13µM*	-22%	i	-1%
CCc1ccc(N2CCn3c2nc2c3c(=O)n(CCCc3ccccc3)c(=O)n2C)cc1	11%	24%	-12%	/
CC1=CC(C)(C)NC(=S)N1c1ccc(C)cc1	?	?	-3%[57.5 µM]	-4%
COc1cc(C(=O)OCc2cc(=O)n3ccsc3n2)cc(OC)c1OC	?	-23%	i	/
Cc1cccc(CSCCNC(=O)Nc2ccccc2)c1	?	-20%	-11%	-3%
COc1ccnc(Oc2ccc(F)cc2)c1C(=O)N/C=N/OCc1c(Cl)cccc1Cl	10µM*	4%	i	7%
CC(C)(C)c1ccc(C2CC2C(=O)N/N=C\c2ccc[nH]2)cc1 (centres undefined)	1.1µM*	?	-29%	11%
Cc1ccc(NC(=O)C2C(c3ccccc3)C2(Cl)Cl)c(C)c1 (centres undefined)	11µM*	-6%	-4%[57.5 µM]	-11%
CC1=NN(C(=O)CSCc2ccccc2)C(O)(c2ccc(F)cc2)C1 (centres undefined)	7.9µM*	-4%	-9%	14%
CC(C)OC(=O)OCOP(=O)(CO[C@H](C)Cn1cnc2c(N)ncnc21)OCOC(=O)OC(C)C	/	/	/	10%
CC1=C(c2ccc(C)cc2)S(=O)(=O)N(Cc2ccc(C(=O)NCc3cccc(C)c3)cc2)C1=O	2%	1%	-15%	/
Cc1ccc(NC(=O)c2sc3nc(C)nc(N4CCN(c5ccccn5)CC4)c3c2C)c(C)c1	11µM*	-25%	-14%	-1%
CC(=O)c1ccc(OCc2cc(C(=O)N(C)Cc3ccccn3)no2)cc1	10%	4%	-21%	-9%
Cn1c(-c2ccc(S(=O)(=O)N3CCCC3)cc2)csc1=Nc1ccc(Cl)c(Cl)c1	-13%	0%	-53%	/
COc1ccc(NC(=O)CCOc2ccc(C)cc2)cc1S(=O)(=O)N1CCCCC1	7.1µM*	-27%	-93%	-4%
CN1CCCC1CCNc1ccc2sc3ccccc3c(=O)c2c1 (centres undefined)	14µM*	?	-7%	6%
CCOc1ccccc1NC(=O)CN(CCc1ccccc1)S(=O)(=O)c1ccc(C)cc1	10µM*	0%	i	/
COc1cc(/C=N/Nc2nc(Nc3ccccc3)nc(-n3nc(C)cc3C)n2)cc(OC)c1OC	?	?	-20%	18%
CC1Cc2ccccc2N1C(=S)NC(=O)c1ccc(Cl)cc1Cl (centres undefined)	10µM*	?	-17%	-15%
O=C(NC12CC3CC(CC(C3)C1)C2)c1ccccc1O	5.6µM*	-16%	-9%[57.5 µM]	3%
Cc1ccc(OCc2nnc(SCC(=O)c3cccs3)n2-c2ccccc2)cc1C	10µM*	-5%	-1%[57.5 µM]	15%
O=C(NCCN1CCOCC1)c1ccc(Cl)c(Cl)c1	18%	-3%	i	13%
Cc1ccc(Cl)cc1-n1ncc2c(NCCCc3ccccc3)ncnc21	11µM*	-1%	-39%	/
CN(c1ccccc1)c1ccc(/C=C(/CCC(=O)O)c2nc3ccccc3s2)cc1[N+](=O)[O-]	11µM*	-27%	-19%	5%
Cc1ccccc1N=Nc1c(O)[nH]c2ccccc12	3%	6%	i	-1%
CCCCCC(=O)N1C[C@H](O)[C@@H](n2cc(-c3ccc(F)cc3)nn2)C[C@@H]1c1ccc(C)cc1	10µM*	-17%	-29%	13%
